Compound activity (PubChem)
rCAG RNA binder – binders of r(CAG) RNA repeats, primary screen, biochemical, fluorescence; inhibition, % at 3 µM; 370,000 compounds, 1.3% hits; AID 651821, 2012; r(CAG) RNA repeat, TO-PRO-1 dye displacement fluorescence;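 active = inhibition above the plate cutoff, the mean of all test compounds on that plate plus 3 SD, cut at about 35% in these data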;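 note: higher means more dye released from RNA so lower well fluorescence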
PHOSPHO1 inh – PubChem AID 1565 | recombinant PHOSPHO1, absorbance phosphatase assay | inhibition, % at 13.3 µM | 290,000 compounds, 1.1% hits; in the data active = inhibition above about 60%
APOBEC3A inh – APOBEC3A ssDNA deaminase inhibitors, primary screen, selectivity assay for APOBEC3G inhibitor project, biochemical, FAM/TAMRA oligo cleavage fluorescence | DNA dC->dU-editing enzyme APOBEC-3A (Homo sapiens), P31941 | recombinant A3A, FAM/TAMRA ssDNA deamination fluorescence | inhibition, % at 20 µM | 330,000 compounds, 0.41% hits | AID 493011, 2011;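 active = at least 40% inhibition at 20 µM here, with at most 30% in a related deaminase screen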
Target sequence (P31941 whole entry, looked up): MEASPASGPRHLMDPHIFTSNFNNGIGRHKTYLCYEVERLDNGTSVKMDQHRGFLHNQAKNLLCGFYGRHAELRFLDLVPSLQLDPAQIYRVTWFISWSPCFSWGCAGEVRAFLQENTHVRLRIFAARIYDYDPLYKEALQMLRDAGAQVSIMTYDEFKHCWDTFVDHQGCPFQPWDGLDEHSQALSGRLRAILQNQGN
ALR inh – inhibitors of human ALR sulfhydryl oxidase, primary screen, biochemical, H2O2 detection, HRP-luminol luminescence, single point; FAD-linked sulfhydryl oxidase ALR (Homo sapiens), P55789; purified ALR, DTT oxidation; inhibition, % (no concentration beside the values); 290,000 compounds, 3.8% hits; AID 485317, 2010;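 active = mean replicate inhibition above about 79%, with every replicate also reaching it, limit read from the data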
aDG glyco act – activators of alpha-DG glycosylation, primary screen, uHTS, Pro5-aDG cells, AlphaScreen | alpha-DG glycosylation AlphaScreen (IIH6); 0% Pro5, 100% B10-LARGE cell signal | activation, % at 10 µM | 360,000 compounds, 0.22% hits;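 active = activation of at least 8% versus controls, or a plate z-score of at least 8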;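 note: Pro5 are CHO cells carrying HIG-tagged alpha-DG that lacks glycosylation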
A3G deaminase – APOBEC3G DNA deaminase inhibitors, primary screen, biochemical, fluorescence, single-stranded DNA substrate, uHTS. 330,000 compounds, 0.28% hits. DNA dC->dU-editing enzyme APOBEC-3G (Homo sapiens), Q9HC16. AID 493012, 2011. recombinant A3G, ssDNA deamination FAM/TAMRA fluorescence. inhibition, % at 20 µM;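 active = inhibition of at least 40% at 20 µM, with no more than 30% in the related APOBEC3A deaminase screen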
Target sequence (Q9HC16 whole entry, looked up): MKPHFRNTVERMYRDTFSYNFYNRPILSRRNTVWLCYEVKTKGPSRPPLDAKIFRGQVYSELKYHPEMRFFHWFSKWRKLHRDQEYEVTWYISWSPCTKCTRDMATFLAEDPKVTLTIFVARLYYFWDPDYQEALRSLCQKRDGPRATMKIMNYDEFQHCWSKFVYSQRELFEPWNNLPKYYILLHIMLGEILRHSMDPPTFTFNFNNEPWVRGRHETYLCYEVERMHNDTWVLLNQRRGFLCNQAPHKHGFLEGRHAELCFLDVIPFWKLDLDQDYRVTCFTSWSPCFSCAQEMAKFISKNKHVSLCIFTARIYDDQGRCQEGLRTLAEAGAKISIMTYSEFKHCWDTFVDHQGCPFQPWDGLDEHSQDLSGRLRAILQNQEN
Hits are given with their value; – = inactive; · = no result shown. Most compounds without a hit are left out; they make up all but 5.4% or so of the library.

SMILES	rCAG RNA binder	PHOSPHO1 inh	APOBEC3A inh	ALR inh	aDG glyco act	A3G deaminase
CCOC(=O)[C@]12CCCC=C1N(CCCOC)C(=O)[C@@H]2CC(=O)N1CCC(c2ccccc2)CC1	–	·	·	·	·	·
Cc1ccc(N2C(=O)CN(Cc3cccs3)C2=S)cc1C	–	–	–	95.6	–	–
Cc1noc2ncnc(Sc3ccc(Cl)cc3)c12	–	–	–	79.6	–	–
Cc1cc(C(=O)CSc2n[nH]c(N)n2)c(C)n1-c1ccccc1	–	95	–	–	–	–
O=C(c1ccc([N+](=O)[O-])cc1)N1CCN=C1SCc1ccccc1	–	–	–	·	–	–
CCN(CCO)c1ncnc2c1sc1nc(C(C)C)c3c(c12)CC(C)(C)OC3	–	–	–	–	–	–
COc1cc(N/C(=C\C(=O)c2ccccc2)c2ccccc2)ccc1Cl	–	·	·	·	·	·
O=C(CSc1nc2ncccc2[nH]1)N1CCOCC1	–	·	·	·	·	·
O=c1c2ccccc2nc2n1C(CBr)CS2 (centres undefined)	–	–	–	–	–	–
O=S(=O)(NCc1ccncc1)c1ccc(Br)s1	–	–	–	–	8.9	–
Fc1ccc(-c2ccnc(=S)[nH]2)cc1	–	–	–	99.4	–	–
CC1CN(c2nc3ccccc3nc2SCC(=O)N2CCN(S(=O)(=O)c3ccccc3)CC2)CC(C)O1 (centres undefined)	–	·	·	·	·	·
COc1cccc2c3c(c(=O)[nH]c12)CCC(C)(C)O3	–	–	–	98	–	–
COc1ccc(NC(=O)N(C)C[C@@H]2OCc3cnnn3CCCC(=O)N([C@H](C)CO)C[C@H]2C)c(OC)c1	–	·	·	·	·	·
FC(F)(F)c1ccccc1Cn1ccc2ccc(-c3ccc4ccn(Cc5ccccc5C(F)(F)F)c4c3)cc21	–	·	·	·	·	·
O=C(O)C1Nc2c(C(=O)N3CCOCC3)cccc2C2C=CCC12 (centres undefined)	·	62.7	–	–	–	–
O=C(COC(=O)CSc1ccc2ccccc2c1)NC1CCCC1	–	–	–	100	–	–
O=C(O)c1ccc(OCCn2ccnc2)cc1	–	–	–	–	–	–
O=C(OC12CCCN(C1)/C(=C/c1cccc(Cl)c1)C2)c1ccc(F)cc1 (centres undefined)	–	·	·	·	·	·
Nc1nc2cc(S(=O)(=O)NC3=NCCCCC3)ccc2s1	–	–	–	91	–	–
Cc1ccc(-c2cc(C(=O)NN=Cc3cccc(OCc4ccccc4)c3)[nH]n2)cc1C	–	·	·	·	·	·
CCCC[C@H]1C2CC(OC(=O)Nc3ccc4c(c3)OCO4)C(C2)[C@H]2CCCCN21 (some centres undefined)	–	·	·	·	·	·
Cc1ccc(-c2nnc(-c3cc(C)on3)o2)cc1	–	61	–	·	–	–
CCN(CC)Cc1c(O)ccc2c1O/C(=C\C=C\c1ccccc1)C2=O	–	–	–	–	–	–
COC(=O)[C@@]12CCCCC=C1N(CCc1ccc(Cl)cc1)C(=O)[C@H]2CC(=O)NCC1CCCCC1	–	·	·	·	·	·
SMILES	rCAG RNA binder	PHOSPHO1 inh	APOBEC3A inh	ALR inh	aDG glyco act	A3G deaminase
COc1ccc(NC(=O)CC2Nc3cccc4cccc(c34)NC2=O)cc1 (centres undefined)	–	–	–	100	–	–
Clc1ccc(/C=N/N2CCCCC2)cc1	–	65	–	–	–	–
Cc1ccc(-c2cc(-c3ccc(Cl)cc3)c(C#N)c(N)n2)o1	–	72	–	–	–	–
O=C(CSC1CC(=O)N(c2ccc(C(=O)O)cc2)C1=O)Nc1ccc(Cl)cc1 (centres undefined)	–	–	–	98	–	–
CC(=O)NC(Cc1c[nH]c2ccccc12)C(=O)OCC(=O)Nc1ccc2c(c1)OCO2 (centres undefined)	–	–	–	89	–	–
COc1ccc(N2C(=O)CSC2c2ccc([N+](=O)[O-])cc2)cc1 (centres undefined)	–	–	–	98	–	–
CC(=O)Nc1ccc2nc(SCC(=O)NCCOc3ccccc3)sc2c1	–	–	–	–	–	–
CC(C)Cc1csc(NC(=O)c2ccccc2Cl)c1C(=O)O	–	–	–	96	–	–
Cc1cc(C)c(CN2CCN(CCCn3ccc(NC(=O)OCc4ccccc4)nc3=O)CC2)c(C)c1	–	·	·	·	–	·
O=C(NCCN1CCCC1)c1ccc(Cn2c(=S)[nH]c3cc4c(cc3c2=O)OCO4)cc1	–	71	–	–	–	–
O=C(NCC(c1cccnc1)N1CCN(c2ccccc2)CC1)c1ccco1 (centres undefined)	–	·	–	99.0	–	–
COc1ccc(S(=O)(=O)N2CCC(c3nc4ccccc4o3)CC2)c(OC)c1	–	·	·	·	·	·
Nc1cc2nsnc2cc1Br	–	–	–	–	6.6	–
O=C(Nc1nnc(-c2ccccn2)o1)c1cccc(Cl)c1	–	–	–	·	–	–
CN(C(=S)NC(=O)c1ccccc1Br)C1CCCCC1	·	–	–	98.5	–	–
COc1ccc(S[C@]2(C(=O)N3CCN(c4ncccn4)CC3)CC(=O)N(C(=O)Nc3ccc(C)c(Cl)c3)[C@@H]2c2ccc(OC)cc2)cc1	–	·	·	·	·	·
Cc1ccc(NC(=O)CCS(=O)(=O)c2ccccc2)c(C)c1	–	·	·	·	·	·
CC1(C(=O)NS(=O)(=O)c2ccccc2)CCN1C(=O)C1(c2ccc(Cl)cc2)CCC1 (centres undefined)	–	·	·	·	–	·
O=S(=O)(c1ccc(Cl)nc1)N1CCC(Cc2ccccc2)CC1	–	·	–	99	–	–
CCOCc1cnc(C)nc1NCC(=O)c1c(C)n(C)c2ccc(OC)cc12	–	92	·	·	–	·
c1ccc(Cn2ccc3ccc(-c4ccc5ccn(Cc6ccc(-c7ccccc7)cc6)c5c4)cc32)cc1	–	·	·	·	·	·
N#C/C(=C(/O)COc1ccccc1)c1nc2ccccc2s1	–	–	–	–	–	–
CC(=O)NC12CC3CC(C1)CC(C(=O)Nc1nc4ccc(F)cc4s1)(C3)C2	–	–	–	86.2	–	–
CCC(=O)Nc1nnc(SCC(=O)NCC2CCCO2)s1 (centres undefined)	–	–	–	–	–	–
Cc1cc(NC(=O)Cc2c(C)[nH]c3ccccc23)ccc1Oc1cccnc1	–	·	·	·	·	·
COc1ccc(-c2cc(-c3nnc(SCC(=O)Nc4nccs4)n3N)[nH]n2)cc1	–	·	·	·	·	·
COc1ccc2c(c1)CCC/C2=N/OC(=O)c1ccccc1OC	–	–	–	–	–	–
